# B1: unnamed (peptide)
# chain: SNRRPVPRRPSQPLN
# Molecular target: AgAbp1
# Experiment: SPOT peptide array binding signal intensity (averaged, normalized) (arbitrary units (background-subtracted, floor 0; scale differs between SH3 domains)); higher = stronger binding of the SH3 domain to the peptide
# Method in brief: (§1)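 Cellulose membranes carried synthetic 15-mer peptides with cysteines swapped for serines. These were incubated overnight at 4°C with 10 μg/ml of GST-fused SH3 domains from four yeast species in TBS-based blocking buffer. Binding signal, detected with anti-GST antibody and quantified in Genespotter, is the normalized, background-subtracted spot intensity averaged over replicates, in arbitrary units specific to each domain.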
row,Binder,SPOT peptide array binding signal intensity
1,B1,587

# Molecular target: AgBbc1
# Experiment: as above
# Method in brief: as §1
row,Binder,SPOT peptide array binding signal intensity
1,B1,790

# Molecular target: AgBem1-D1
# Experiment: as above
# Method in brief: as §1
row,Binder,SPOT peptide array binding signal intensity
1,B1,12

# Molecular target: AgBzz1-D1
# Experiment: as above
# Method in brief: as §1
row,Binder,SPOT peptide array binding signal intensity
1,B1,157

# Molecular target: AgBzz1-D2
# Experiment: as above
# Method in brief: as §1
row,Binder,SPOT peptide array binding signal intensity
1,B1,61.8

# Molecular target: AgCyk3
# Experiment: as above
# Method in brief: as §1
row,Binder,SPOT peptide array binding signal intensity
1,B1,7.5

# Molecular target: AgFus1
# Experiment: as above
# Method in brief: as §1
row,Binder,SPOT peptide array binding signal intensity
1,B1,27

# Molecular target: AgHof1
# Experiment: as above
# Method in brief: as §1
row,Binder,SPOT peptide array binding signal intensity
1,B1,9

# Molecular target: AgHse1
# Experiment: as above
# Method in brief: as §1
row,Binder,SPOT peptide array binding signal intensity
1,B1,18.2

# Molecular target: AgLsb1
# Experiment: as above
# Method in brief: as §1
row,Binder,SPOT peptide array binding signal intensity
1,B1,23.5

# Molecular target: AgLsb4
# Experiment: as above
# Method in brief: as §1
row,Binder,SPOT peptide array binding signal intensity
1,B1,3680

# Molecular target: AgMyo5
# Experiment: as above
# Method in brief: as §1
row,Binder,SPOT peptide array binding signal intensity
1,B1,0.25

# Molecular target: AgNbp2
# Experiment: as above
# Method in brief: as §1
row,Binder,SPOT peptide array binding signal intensity
1,B1,1230

# Molecular target: AgRvs167
# Experiment: as above
# Method in brief: as §1
row,Binder,SPOT peptide array binding signal intensity
1,B1,64.1

# Molecular target: AgSho1
# Experiment: as above
# Method in brief: as §1
row,Binder,SPOT peptide array binding signal intensity
1,B1,5.75

# Molecular target: AgSla1-D1-D2
# Experiment: as above
# Method in brief: as §1
row,Binder,SPOT peptide array binding signal intensity
1,B1,≤ 0

# Molecular target: AgSla1-D3
# Experiment: as above
# Method in brief: as §1
row,Binder,SPOT peptide array binding signal intensity
1,B1,3

# Molecular target: CaAbp1-D1
# Experiment: as above
# Method in brief: as §1
row,Binder,SPOT peptide array binding signal intensity
1,B1,328

# Molecular target: CaAbp1-D2
# Experiment: as above
# Method in brief: as §1
row,Binder,SPOT peptide array binding signal intensity
1,B1,574

# Molecular target: CaBbc1
# Experiment: as above
# Method in brief: as §1
row,Binder,SPOT peptide array binding signal intensity
1,B1,1250

# Molecular target: CaBem1-D1
# Experiment: as above
# Method in brief: as §1
row,Binder,SPOT peptide array binding signal intensity
1,B1,135

# Molecular target: CaBzz1-D1
# Experiment: as above
# Method in brief: as §1
row,Binder,SPOT peptide array binding signal intensity
1,B1,380

# Molecular target: CaBzz1-D2
# Experiment: as above
# Method in brief: as §1
row,Binder,SPOT peptide array binding signal intensity
1,B1,153

# Molecular target: CaCyk3
# Experiment: as above
# Method in brief: as §1
row,Binder,SPOT peptide array binding signal intensity
1,B1,464

# Molecular target: CaFus1
# Experiment: as above
# Method in brief: as §1
row,Binder,SPOT peptide array binding signal intensity
1,B1,111

# Molecular target: CaHof1
# Experiment: as above
# Method in brief: as §1
row,Binder,SPOT peptide array binding signal intensity
1,B1,≤ 0

# Molecular target: CaHse1
# Experiment: as above
# Method in brief: as §1
row,Binder,SPOT peptide array binding signal intensity
1,B1,20.5

# Molecular target: CaLsb1
# Experiment: as above
# Method in brief: as §1
row,Binder,SPOT peptide array binding signal intensity
1,B1,2

# Molecular target: CaLsb4
# Experiment: as above
# Method in brief: as §1
row,Binder,SPOT peptide array binding signal intensity
1,B1,4120

# Molecular target: CaMyo5
# Experiment: as above
# Method in brief: as §1
row,Binder,SPOT peptide array binding signal intensity
1,B1,2.75

# Molecular target: CaNbp2
# Experiment: as above
# Method in brief: as §1
row,Binder,SPOT peptide array binding signal intensity
1,B1,1960

# Molecular target: CaRvs167
# Experiment: as above
# Method in brief: as §1
row,Binder,SPOT peptide array binding signal intensity
1,B1,303

# Molecular target: CaRvs167-3
# Experiment: as above
# Method in brief: as §1
row,Binder,SPOT peptide array binding signal intensity
1,B1,3.5

# Molecular target: CaSho1
# Experiment: as above
# Method in brief: as §1
row,Binder,SPOT peptide array binding signal intensity
1,B1,≤ 0

# Molecular target: CaSla1-D1-D2
# Experiment: as above
# Method in brief: as §1
row,Binder,SPOT peptide array binding signal intensity
1,B1,1570

# Molecular target: CaSla1-D3
# Experiment: as above
# Method in brief: as §1
row,Binder,SPOT peptide array binding signal intensity
1,B1,14.2

# Molecular target: ScAbp1
# Experiment: as above
# Method in brief: as §1
row,Binder,SPOT peptide array binding signal intensity
1,B1,306

# Molecular target: ScBbc1
# Experiment: as above
# Method in brief: as §1
row,Binder,SPOT peptide array binding signal intensity
1,B1,478

# Molecular target: ScBem1-D1
# Experiment: as above
# Method in brief: as §1
row,Binder,SPOT peptide array binding signal intensity
1,B1,22

# Molecular target: ScBzz1-D1
# Experiment: as above
# Method in brief: as §1
row,Binder,SPOT peptide array binding signal intensity
1,B1,11.5

# Molecular target: ScBzz1-D2
# Experiment: as above
# Method in brief: as §1
row,Binder,SPOT peptide array binding signal intensity
1,B1,36.5

# Molecular target: ScCyk3
# Experiment: as above
# Method in brief: as §1
row,Binder,SPOT peptide array binding signal intensity
1,B1,17

# Molecular target: ScFus1
# Experiment: as above
# Method in brief: as §1
row,Binder,SPOT peptide array binding signal intensity
1,B1,56.8

# Molecular target: ScHof1
# Experiment: as above
# Method in brief: as §1
row,Binder,SPOT peptide array binding signal intensity
1,B1,≤ 0

# Molecular target: ScHse1
# Experiment: as above
# Method in brief: as §1
row,Binder,SPOT peptide array binding signal intensity
1,B1,639

# Molecular target: ScLsb1
# Experiment: as above
# Method in brief: as §1
row,Binder,SPOT peptide array binding signal intensity
1,B1,425

# Molecular target: ScLsb2
# Experiment: as above
# Method in brief: as §1
row,Binder,SPOT peptide array binding signal intensity
1,B1,8.5

# Molecular target: ScLsb3
# Experiment: as above
# Method in brief: as §1
row,Binder,SPOT peptide array binding signal intensity
1,B1,6520

# Molecular target: ScLsb4
# Experiment: as above
# Method in brief: as §1
row,Binder,SPOT peptide array binding signal intensity
1,B1,1140

# Molecular target: ScMyo3
# Experiment: as above
# Method in brief: as §1
row,Binder,SPOT peptide array binding signal intensity
1,B1,4.75

# Molecular target: ScMyo5
# Experiment: as above
# Method in brief: as §1
row,Binder,SPOT peptide array binding signal intensity
1,B1,2.75

# Molecular target: ScNbp2
# Experiment: as above
# Method in brief: as §1
row,Binder,SPOT peptide array binding signal intensity
1,B1,2500

# Molecular target: ScPex13
# Experiment: as above
# Method in brief: as §1
row,Binder,SPOT peptide array binding signal intensity
1,B1,377

# Molecular target: ScRvs167
# Experiment: as above
# Method in brief: as §1
row,Binder,SPOT peptide array binding signal intensity
1,B1,2630

# Molecular target: ScSho1
# Experiment: as above
# Method in brief: as §1
row,Binder,SPOT peptide array binding signal intensity
1,B1,83

# Molecular target: ScSla1-D1-D2
# Experiment: as above
# Method in brief: as §1
row,Binder,SPOT peptide array binding signal intensity
1,B1,2640

# Molecular target: ScSla1-D3
# Experiment: as above
# Method in brief: as §1
row,Binder,SPOT peptide array binding signal intensity
1,B1,66.1

# Molecular target: SpAbp1-D1
# Experiment: as above
# Method in brief: as §1
row,Binder,SPOT peptide array binding signal intensity
1,B1,352

# Molecular target: SpBbc1
# Experiment: as above
# Method in brief: as §1
row,Binder,SPOT peptide array binding signal intensity
1,B1,472

# Molecular target: SpBzz1-D1
# Experiment: as above
# Method in brief: as §1
row,Binder,SPOT peptide array binding signal intensity
1,B1,500

# Molecular target: SpBzz1-D2
# Experiment: as above
# Method in brief: as §1
row,Binder,SPOT peptide array binding signal intensity
1,B1,0.75

# Molecular target: SpCyk3
# Experiment: as above
# Method in brief: as §1
row,Binder,SPOT peptide array binding signal intensity
1,B1,6

# Molecular target: SpHof1
# Experiment: as above
# Method in brief: as §1
row,Binder,SPOT peptide array binding signal intensity
1,B1,245

# Molecular target: SpHof1-2
# Experiment: as above
# Method in brief: as §1
row,Binder,SPOT peptide array binding signal intensity
1,B1,204

# Molecular target: SpHof1-3
# Experiment: as above
# Method in brief: as §1
row,Binder,SPOT peptide array binding signal intensity
1,B1,302

# Molecular target: SpHse1
# Experiment: as above
# Method in brief: as §1
row,Binder,SPOT peptide array binding signal intensity
1,B1,91.5

# Molecular target: SpLsb1
# Experiment: as above
# Method in brief: as §1
row,Binder,SPOT peptide array binding signal intensity
1,B1,96

# Molecular target: SpLsb4
# Experiment: as above
# Method in brief: as §1
row,Binder,SPOT peptide array binding signal intensity
1,B1,2870

# Molecular target: SpMyo1
# Experiment: as above
# Method in brief: as §1
row,Binder,SPOT peptide array binding signal intensity
1,B1,73.1

# Molecular target: SpNbp2
# Experiment: as above
# Method in brief: as §1
row,Binder,SPOT peptide array binding signal intensity
1,B1,21.5

# Molecular target: SpPex13
# Experiment: as above
# Method in brief: as §1
row,Binder,SPOT peptide array binding signal intensity
1,B1,4

# Molecular target: SpRvs167
# Experiment: as above
# Method in brief: as §1
row,Binder,SPOT peptide array binding signal intensity
1,B1,1830

# Molecular target: SpSla1-D1-D2
# Experiment: as above
# Method in brief: as §1
row,Binder,SPOT peptide array binding signal intensity
1,B1,21

# Molecular target: SpSla1-D3
# Experiment: as above
# Method in brief: as §1
row,Binder,SPOT peptide array binding signal intensity
1,B1,0.5

# From the supplement of paper PMC4466140
